High-throughput results as filed in PubChem BioAssay.
ADAM10 inh: human ADAM10 inhibitors, primary screen, biochemical, QFRET, HTS; 0.62% of 370,000 active; AID 720582, 2013; recombinant ADAM10, EDANS/DABCYL FRET peptide cleavage, 3 h; inhibition, % at 7 µM;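 active = inhibition above a per-campaign cutoff equal to the mean of compounds falling between control-based bounds plus 3 SD, cut at about 20% in these data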
ADAM17 inh: ADAM17 inhibitors, primary screen, biochemical, QFRET; 0.83% of 370,000 active; recombinant ADAM17, EDANS/DABCYL FRET peptide cleavage; Disintegrin and metalloproteinase domain-containing protein 17 (Homo sapiens), P78536; inhibition, % at 6.95 µM;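 active = inhibition above the mean of compounds lying between control limits plus 3 SD, set per campaign, cut at about 8.5% in these data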
GRIN3A LBD mod: binders of NR3A ligand-binding domain, primary screen, biophysical, differential scanning fluorimetry, uHTS; Glutamate receptor ionotropic, NMDA 3A (GRIN3A) ligand-binding domain; Tm shift relative to glycine control, % at 25 µM; NR3A LBD differential scanning fluorimetry, Tm shift; 0% = protein alone, 100% = glycine-bound protein; AID 1259313, 2017; 2.5% of 340,000 active;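 active = melting temperature shift of at least 10% of the positive control shift, at one fixed dose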
proKLK7 act: proKLK7 zymogen activators, primary screen, biochemical, fluorescence intensity; Kallikrein-7 (Homo sapiens), P49862; purified proKLK7, EDANS-DABCYL substrate fluorescence; 100% is mature enzyme control, 0% vehicle; activation, % at 7 µM; 0.9% of 370,000 active; AID 652039, 2013;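 active = activation above the mean of all tested compounds plus 3 SD, computed per campaign excluding outliers beyond control limits, cut at about 13% in these data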
FAS TE block: FAS thioesterase domain inhibitors, primary screen, biochemical, fluorescence intensity, uHTS | recombinant FAS-TE, OMFH fluorogenic substrate, fluorescence endpoint | inhibition, % at 15 µM | 0.67% of 360,000 active;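 active = compounds whose normalised, plate-corrected inhibition of enzyme fluorescence in the single-dose primary screen is 50% or more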
Target sequence (P49327 whole entry, looked up, the tested form may be a part): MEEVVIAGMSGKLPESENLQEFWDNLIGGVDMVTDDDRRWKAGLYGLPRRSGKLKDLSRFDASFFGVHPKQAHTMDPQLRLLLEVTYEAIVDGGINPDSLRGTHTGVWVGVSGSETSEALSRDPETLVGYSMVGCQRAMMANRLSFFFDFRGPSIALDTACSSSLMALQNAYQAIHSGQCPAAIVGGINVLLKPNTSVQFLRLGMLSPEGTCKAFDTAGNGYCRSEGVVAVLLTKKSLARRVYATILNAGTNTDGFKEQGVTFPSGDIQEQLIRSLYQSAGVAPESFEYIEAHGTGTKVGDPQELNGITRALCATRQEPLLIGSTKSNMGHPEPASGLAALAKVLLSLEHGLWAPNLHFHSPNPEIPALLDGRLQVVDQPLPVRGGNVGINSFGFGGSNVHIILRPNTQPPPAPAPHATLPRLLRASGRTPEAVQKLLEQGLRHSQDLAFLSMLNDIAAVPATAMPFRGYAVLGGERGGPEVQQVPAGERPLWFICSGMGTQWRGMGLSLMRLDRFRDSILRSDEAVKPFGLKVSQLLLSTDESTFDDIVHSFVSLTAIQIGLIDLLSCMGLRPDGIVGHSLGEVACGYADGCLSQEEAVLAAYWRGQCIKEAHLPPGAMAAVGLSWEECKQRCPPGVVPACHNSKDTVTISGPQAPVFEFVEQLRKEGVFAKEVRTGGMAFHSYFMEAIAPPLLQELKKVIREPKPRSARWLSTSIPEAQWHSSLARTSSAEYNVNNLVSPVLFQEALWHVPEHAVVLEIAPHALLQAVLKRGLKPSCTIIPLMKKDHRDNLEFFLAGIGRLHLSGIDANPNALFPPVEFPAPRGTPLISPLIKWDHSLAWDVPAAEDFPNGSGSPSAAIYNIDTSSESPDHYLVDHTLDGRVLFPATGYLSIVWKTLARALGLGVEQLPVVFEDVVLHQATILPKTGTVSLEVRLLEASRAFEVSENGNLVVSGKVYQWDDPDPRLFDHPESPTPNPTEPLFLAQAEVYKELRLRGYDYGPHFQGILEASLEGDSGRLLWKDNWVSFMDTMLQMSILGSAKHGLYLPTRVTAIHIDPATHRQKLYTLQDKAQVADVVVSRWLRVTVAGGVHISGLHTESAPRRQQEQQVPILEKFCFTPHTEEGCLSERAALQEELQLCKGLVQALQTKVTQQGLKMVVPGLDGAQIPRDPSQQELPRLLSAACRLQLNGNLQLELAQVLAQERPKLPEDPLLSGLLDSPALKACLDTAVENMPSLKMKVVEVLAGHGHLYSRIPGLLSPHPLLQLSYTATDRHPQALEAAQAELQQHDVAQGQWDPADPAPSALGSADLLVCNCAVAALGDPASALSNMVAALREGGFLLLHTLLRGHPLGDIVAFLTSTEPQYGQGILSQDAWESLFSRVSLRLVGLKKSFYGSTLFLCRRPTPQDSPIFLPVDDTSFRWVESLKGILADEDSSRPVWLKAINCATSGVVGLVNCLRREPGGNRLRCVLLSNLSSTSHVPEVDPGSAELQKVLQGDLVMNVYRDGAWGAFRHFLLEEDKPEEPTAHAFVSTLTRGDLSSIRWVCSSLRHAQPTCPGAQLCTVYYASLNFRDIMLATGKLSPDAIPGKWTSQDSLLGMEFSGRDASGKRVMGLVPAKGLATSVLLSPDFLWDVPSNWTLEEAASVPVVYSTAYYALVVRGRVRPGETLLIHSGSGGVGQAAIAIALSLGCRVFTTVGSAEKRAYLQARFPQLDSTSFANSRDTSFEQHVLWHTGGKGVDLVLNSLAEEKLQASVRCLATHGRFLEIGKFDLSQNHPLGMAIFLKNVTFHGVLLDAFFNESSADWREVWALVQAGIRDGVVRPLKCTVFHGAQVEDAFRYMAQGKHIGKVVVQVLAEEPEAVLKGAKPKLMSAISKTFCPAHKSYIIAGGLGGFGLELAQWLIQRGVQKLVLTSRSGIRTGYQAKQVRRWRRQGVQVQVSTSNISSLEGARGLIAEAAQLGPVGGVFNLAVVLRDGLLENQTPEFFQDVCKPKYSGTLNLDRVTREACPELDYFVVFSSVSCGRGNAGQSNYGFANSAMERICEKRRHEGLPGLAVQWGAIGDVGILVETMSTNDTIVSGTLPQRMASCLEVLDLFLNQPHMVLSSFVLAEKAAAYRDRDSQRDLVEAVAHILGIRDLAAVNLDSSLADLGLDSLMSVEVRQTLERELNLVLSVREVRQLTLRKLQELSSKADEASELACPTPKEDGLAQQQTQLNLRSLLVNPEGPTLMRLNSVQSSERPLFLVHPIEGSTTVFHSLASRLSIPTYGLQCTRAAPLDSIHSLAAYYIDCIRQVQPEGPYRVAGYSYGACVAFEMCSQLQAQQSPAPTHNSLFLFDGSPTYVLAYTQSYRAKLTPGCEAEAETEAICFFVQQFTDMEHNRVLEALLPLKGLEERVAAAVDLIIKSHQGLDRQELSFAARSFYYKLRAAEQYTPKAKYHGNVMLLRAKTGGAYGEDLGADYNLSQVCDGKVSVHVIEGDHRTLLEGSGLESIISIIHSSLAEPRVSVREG
FAS-TE conf: FAS thioesterase domain inhibitors, confirmation, biochemical, fluorescence intensity, single concentration; shares compounds with FAS TE block; inhibition, % at 15 µM; 45% of 2,300 active; recombinant FAS-TE, OMFH fluorogenic substrate;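 active = compounds inhibiting the enzyme by at least 50% at 15 µM in any one of the replicates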
Of the large screens only hits and unclear results are named; the others gave an inactive call (follow-up assays come after a bar, where shown). In the library only some 4.6% were active in any assay of this set; here they are far more common.

Cc1ccc(S(=O)(=O)N2O[C@@H](c3ccccc3)C[C@H]2CON2C(C)(C)CCCC2(C)C)cc1	none (no result: GRIN3A LBD mod, proKLK7 act, FAS TE block)
O=C(CCC(=O)Nc1ccc(Br)cc1)N/N=C/c1cc([N+](=O)[O-])ccc1O	FAS TE block 56 | FAS-TE conf 64
COc1ccc(CNc2ccc([N+](=O)[O-])cc2C)cc1	none
O=C(NCCc1nc2ccccc2[nH]1)/C(=C/c1ccc(F)cc1)NC(=O)c1ccco1	none
CC(=O)CC[C@H]1CC[C@]2(CCCN(C(=O)c3ccc4ccccc4n3)C2)O1	none (no result: GRIN3A LBD mod, FAS TE block)
O=C(Nc1ncc2c(n1)-c1ccccc1OC2)c1cccc([N+](=O)[O-])c1	FAS TE block 55 | FAS-TE conf 64
O=C(OCc1ccc(Br)cc1)c1cc([N+](=O)[O-])ccc1N1CCOCC1	FAS TE block 73 (no result: GRIN3A LBD mod) | FAS-TE conf inactive
CC(C)NC(=O)N[C@@H]1C[C@@H]2O[C@@H](CO)CC[C@@H]2O[C@@H]1CCc1ccc(-c2ccccc2F)cc1	none (no result: GRIN3A LBD mod, FAS TE block)
N#C/C(=C\c1c(N2CCN(c3ccccc3)CC2)nc2ccccn2c1=O)S(=O)(=O)c1ccccc1	FAS TE block 71 | FAS-TE conf inactive
Cc1nnc2n(Cc3ccccc3)c(=O)c3c4c(sc3n12)COC(C(C)C)C4 (centres undefined)	FAS TE block 54.7 | FAS-TE conf inactive
COc1ccc(CNC(=S)OC2CCC23CCC(c2ccccc2)CC3)cc1 (centres undefined)	none (no result: GRIN3A LBD mod, FAS TE block)
Cc1nc(Sc2ccc(Cl)cc2)c(C#N)c(C)c1[N+](=O)[O-]	FAS TE block 64 | FAS-TE conf inactive
CCOC(=O)C1CCN(c2nc3c(C)cccn3c(=O)c2/C=C(\C#N)S(=O)(=O)c2ccccc2)CC1	FAS TE block 65 | FAS-TE conf inactive
COc1ccc(S[C@]2(C(=O)N3CCN(C(C)=O)CC3)CC(=O)N(S(=O)(=O)c3ccc(F)cc3)[C@@H]2c2ccc(OC)cc2)cc1	none (no result: GRIN3A LBD mod, FAS TE block)
CCNc1nc(Cl)nc(NCc2ccccc2)n1	none
CC(C)C(=O)N1CCC2(CC1)Oc1ccc(Cl)cc1C(=O)C21CC(c2ccc(Cl)cc2)=NO1 (centres undefined)	FAS TE block 50 | FAS-TE conf inactive
COc1ccc(C2CC(c3ccccc3)=NN2C(=O)COC(=O)c2cccc(S(=O)(=O)N3CCOCC3)c2)cc1 (centres undefined)	FAS TE block 70 | FAS-TE conf inactive
COCCCNC(=O)CN1C(=O)C2CCCCN2C(=O)c2ccccc21 (centres undefined)	none (no result: GRIN3A LBD mod, FAS TE block)
CN(C(=O)COC(=O)c1cc([N+](=O)[O-])ccc1N1CCOCC1)C1CCCCC1	FAS TE block 89 (no result: GRIN3A LBD mod) | FAS-TE conf 93
COc1ccc(NC(=O)/C(Cl)=C(/Cl)S(=O)Cc2ccc(Cl)cc2)cn1 (centres undefined)	FAS TE block 62 | FAS-TE conf 68
COc1cc(/C=C2\SC(=S)N(NC(=O)c3ccc(O)cc3)C2=O)ccc1O	none
CC1C(=O)CC(c2ccc([N+](=O)[O-])cc2)NC1c1ccc([N+](=O)[O-])cc1 (centres undefined)	FAS TE block 52 | FAS-TE conf inactive
Cc1ccc(S(=O)(=O)Nc2ccc3c(c2)c2c(n3S(=O)(=O)c3ccc(C)cc3)CCCC2=O)cc1	FAS TE block 51 | FAS-TE conf inactive
COc1ccc(Cn2c(C)nc3ccc([N+](=O)[O-])cc3c2=O)cc1	FAS TE block 70 | FAS-TE conf 48
O=C(OCc1cccc(Cl)c1)c1cc([N+](=O)[O-])ccc1N1CCOCC1	FAS TE block 59 | FAS-TE conf inactive
CCOc1ncccc1C(=O)N(C)CC(=O)Nc1ccc(C)cc1	none
O=C(NCCc1ccccc1)OCc1cn(Cc2cccc(C(F)(F)F)c2)nn1	none (no result: GRIN3A LBD mod, FAS TE block)
O=C(O)c1ccc(/C=N/Nc2ccc(F)cc2F)cc1	none
N#CCCN(CCC#N)S(=O)(=O)c1ccc(C(=O)Nc2nc(-c3ccccc3)c(C(=O)c3ccccc3)s2)cc1	GRIN3A LBD mod 12, FAS TE block 58 | FAS-TE conf inactive
CN(C)S(=O)(=O)c1ccc(N2CCCC2)c(C(=O)Nc2nc3c(ccc4ccccc43)s2)c1	FAS TE block 92 | FAS-TE conf inactive
O=C(Nc1nc2ncccn2c1-c1ccc(C(F)(F)F)cc1)c1ccccc1	none (no result: GRIN3A LBD mod, FAS TE block)
Cc1ccc([N+](=O)[O-])cc1NC(=O)c1ccc(C(C)(C)C)cc1	FAS TE block 68 | FAS-TE conf 72
Oc1ccc(-c2csc(Nc3cccc4ccccc34)n2)cc1O	none
O=C(O[C@H]1CC[C@@]23CCCN2C(=O)CCC[C@H]3C1)N1CCOCC1	none (no result: GRIN3A LBD mod, proKLK7 act, FAS TE block)
O=C(N/C(=C/C=C/c1ccccc1)C(=O)N1CCCCC1)c1ccc([N+](=O)[O-])cc1	FAS TE block 92 | FAS-TE conf 94
COc1ccc(NC(=O)C(=O)N/N=C/c2cc(C)n(-c3cccc(Cl)c3Cl)c2C)c(OC)c1	FAS TE block 63 | FAS-TE conf inactive
Cc1cc(C)cc(NC(=O)C(OC(=O)c2cc[n+]([O-])cc2)c2ccccc2)c1 (centres undefined)	none
O=C(Nc1ccc2c(c1)OCO2)Nc1ccc2c(c1)OCO2	none
O=C(CN(C(=O)c1ccc(Cl)cc1)C1CCCCC1)Nc1ccc(Cl)c([N+](=O)[O-])c1	FAS TE block 76 | FAS-TE conf inactive
CCOC(=O)c1cc(-c2ccccc2)sc1NC(=O)C(C)N1C(=O)c2ccccc2C1=O (centres undefined)	FAS TE block 57 | FAS-TE conf inactive
CCOC1=C2[C@@H](CN(S(=O)(=O)c3ccc(C)cc3)[C@H]2c2ccccc2F)[C@H]2C(=O)N(C3CCCCC3)C(=O)[C@H]2C1	FAS TE block 72 (no result: GRIN3A LBD mod) | FAS-TE conf inactive
COC(=O)c1cc(-c2cccc(C#N)c2)c(=O)n2c1CCC2	none (no result: GRIN3A LBD mod, FAS TE block)
COCCOC(=O)C1=C(C)NC(=O)NC1c1cn(-c2ccccc2)nc1-c1cccs1 (centres undefined)	none
